Source: PubChem BioAssay

Experiment: compound effects on hepatocellular carcinoma cell viability – HepG2, calcein-AM fluorescence, 48 h, basal, profiling panel (AID 1164); note: test concentration not given here
Details: higher = more signal

Row | Compound | z-score
1 | CC(CCN1CCCCc2nc(C)c(C)cc21)=NOC[C@@H](C)[C@H](OCc1ccccc1)C(C)C | 1.39
2 | COC(=O)CC=C[C@@H](C)[C@@H](C=NO[C@@H]1O[C@H](COC(C)=O)[C@@H](OC(C)=O)[C@H](OC(C)=O)[C@H]1OC(C)=O)OC | 0.2
3 | CO[C@@H]1COC(=O)[C@H](CCSC)NC(=O)CC=C[C@@H](C)COC(=O)CCC[C@H]1C | -0.764
4 | CCCNC(=O)OC[C@H]1O[C@H](CCON=C(C)CCC(=O)OC[C@H]2O[C@H](c3ccccc3)C=C[C@@H]2Oc2ccc(OC)cc2)C=C[C@@H]1Oc1ccc(OC)cc1 | -0.208
5 | CCN1C(=O)[C@@H]2[C@H]3C(=CC[C@@H]2C1=O)C1(OCCCO1)[C@H]1O[C@H]1[C@H]3O | -4.61
6 | O=C1[C@H]2[C@H]3[C@H](O)[C@H](O)CC(=NOC[C@@H](O)COCc4ccco4)[C@H]3CC[C@H]2C(=O)N1Cc1ccccc1 | -1.46
7 | CO[C@H]1COC(=O)[C@@H](C)COC(=O)[C@H](C)NC(=O)CC=C[C@H]1C | 0.314
8 | C[C@H]1COC(=O)[C@@H]2CCCN2C(=O)[C@@H](C)COC(=O)[C@H](Cc2ccccc2)NC1=O | -0.501
9 | COC(=O)CC=C[C@@H](C)[C@H](OCc1cccc(-c2ccccc2)c1)C1CCCCC1 | -0.0634
10 | C=CC[C@@H]1C=C[C@H](ON=C(C)CCC(=O)OC[C@H]2O[C@H](C#Cc3ccccc3)C=C[C@@H]2Oc2ccc(C)cc2)[C@@H](CO)O1 | -0.0329
11 | CON=C[C@@H](NS(=O)(=O)c1ccc(C)cc1)[C@H](C)C=CCC(=O)OC | 0.244
